Screening results (PubChem)
Pf growth 48h = inhibits P. falciparum growth in the first generation, 48 h. Potency, µM (top dose mostly 28.7 µM), for inactives: at the highest dose activity change, negative = inhibition, hits mostly inhibitors. hit rate 5.9% among 310,000. P. falciparum luciferase growth in erythrocytes, 48 h; further: potency means the concentration at half of the fitted maximal effect
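Cell-based growth assay: transgenic P. falciparum expressing firefly luciferase, cultured in red cells within RPMI 1640 containing 0.5% w/v Albumax, 24 mM bicarbonate and gentamycin. A drop in luciferase activity indicates inhibition.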
HCMV antiviral = blocks human cytomegalovirus replication; AID 1259415; activity change, negative = inhibition, % at 57.5 µM; hit rate 4.5% among 410,000; HFF cells, HCMV-luciferase reporter, 72 h; active compounds read low; in the data active means activity change below about -60%; inconclusive means no clear call, values can overlap the other calls; inactive means above about -39%
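Cell-based, HFFs, 1000 cells/well, 16 h 37C; cpds in DMSO + HCMV-luc, MOI 1 PFU/cell; 72 h 37C; OneGlo luminescence after 5 min RT; norm. to buffer vs Salinomycin 10uM.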
Sm TGR block = inhibitors of Schistosoma mansoni thioredoxin glutathione reductase; hit rate 3% among 360,000; Q962Y6; Potency, µM (highest dose often 114 µM), for inactives: at the top dose activity change, negative = inhibition, usual class: inhibitors; purified TGR, DTNB reduction, TNB absorbance 405 nm; further: potency means the concentration at half of the fitted maximal effect; nearly all actives have a fitted effect of over 60% in size
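TGR 20 nM + NADPH 100 uM (dispensed conc.), cpd preinc 15 min RT; start with NADPH (500 uM addition) then DTNB (15 mM addition). Kinetic TNB absorbance, 405 nm filter. Four-parameter Hill fit across titration.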
Pf growth 96h = inhibits malaria parasite growth, 96 h. P. falciparum luciferase reporter growth, 96 h. Potency, µM (series often up to 28.7 µM), for the others: at the highest dose activity change, negative = inhibition, actives largely listed as inhibitors. hit rate 6.9% among 320,000. AID 504834; further: potency means the concentration at half of the fitted maximal effect
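Readout is luminescence from an integrated firefly luciferase in P. falciparum. Red cells, 2% hematocrit and 0.05% parasitemia final, were cultured with compound through two parasite generations (96 hours) at 37 C, 5% CO2.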
FBPA Giardia inh = blocks Giardia fructose-bisphosphate aldolase activity. purified Giardia FBPA. Potency, µM (highest dose often 59.6 µM), without a hit: at the highest dose activity, negative = inhibition, usual class: inhibitors. hit rate 0.71% among 290,000. AID 2451; further: potency means the concentration at half of the fitted maximal effect; nearly all actives have a fitted effect of over 55% in size
Target sequence (A8B2U2 whole entry, looked up): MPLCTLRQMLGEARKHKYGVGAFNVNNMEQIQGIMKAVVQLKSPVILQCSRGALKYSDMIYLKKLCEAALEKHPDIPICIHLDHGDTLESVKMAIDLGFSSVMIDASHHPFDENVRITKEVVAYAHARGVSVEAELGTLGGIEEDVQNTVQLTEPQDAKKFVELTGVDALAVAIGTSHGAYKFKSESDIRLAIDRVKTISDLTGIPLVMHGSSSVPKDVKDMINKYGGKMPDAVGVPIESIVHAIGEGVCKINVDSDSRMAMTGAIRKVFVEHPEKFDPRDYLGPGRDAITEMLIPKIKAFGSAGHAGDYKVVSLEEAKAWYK
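40 nM FBPA preincubated 10 min at RT with compound (up to 57.5 uM final), then substrate plus GAPDH/TPI/NAD/arsenate coupling and diaphorase/resazurin added. Fluorescence read after 20 min at RT, 525/598 nm.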
* = called active by the depositor; [ ] = dose if it differs, or a comment. This is a sample that favours compounds with a hit; in the whole collection about 14% have one here. Unless noted, the call rests on the fitted dose curve; in most records, active means well fitted curve in the direction sought with a large enough effect; inconclusive means small, poorly fitted or top-dose-only effect, or another doubt; inactive means no such curve, though single readings can be large; an effect the other way counts as inactive or inconclusive. On the % scale 0 is the no-effect control and ±100 the full control effect.

What do the screens show for `CSc1ccc(CNC2CN3CCC2CC3)cc1` (stereo not given)?
Pf growth 48h: 3%; HCMV antiviral: 52; Sm TGR block: 3%; Pf growth 96h: 1.7µM*; FBPA Giardia inh: -19%

Results for O=C(Cc1ccc(S(=O)(=O)N2CCOCC2)s1)Nc1ccc(N2CCOCC2)cc1 ?
Pf growth 48h: 171%; HCMV antiviral: 11; Sm TGR block: 1%; Pf growth 96h: 258%; FBPA Giardia inh: -5%

Results for O=C(C(Cc1ccccc1)N1C(=O)c2ccccc2C1=O)N1CCc2ccccc21 (stereo not given) ?
Pf growth 48h: 15µM*; HCMV antiviral: 19; Sm TGR block: -5%; Pf growth 96h: inconclusive; FBPA Giardia inh: -19%

What do the screens show for `Cc1ccc(NC(=O)Nc2nnc(SCC(=O)N(C(C)C)C(C)C)s2)cc1`?
HCMV antiviral: -80*; Sm TGR block: 3%

What do the screens show for `Oc1c(CN2CCOCC2)ccc2ccccc12`?
Pf growth 48h: inconclusive; HCMV antiviral: -8; Sm TGR block: 0.56µM*; Pf growth 96h: -9%; FBPA Giardia inh: inconclusive

How did CC1=NN(c2ccc([N+](=O)[O-])cc2)C(=O)C1[N+](=O)[O-] (stereo not given) do in these assays?
FBPA Giardia inh: -1%

Results for CC12CC[C@H]3[C@@H](CCC4(O)C[C@H](O)CCC34/C=N/NC(=O)Cc3ccccc3)C1(O)CCC2C1=CC(=O)OC1 (stereo not given in full) ?
Pf growth 48h: inconclusive; HCMV antiviral: -66*; Sm TGR block: -1%; Pf growth 96h: -9%; FBPA Giardia inh: 7%

What do the screens show for `CCOc1ccccc1CNC(=O)CCc1cn(CC)c2ccccc12`?
Pf growth 48h: 15µM*; HCMV antiviral: -23; Sm TGR block: 3%; Pf growth 96h: 3%; FBPA Giardia inh: 5%

What do the screens show for `COc1ccccc1N=Cc1nc(-c2ccccc2)oc1OC(C)=O`?
Pf growth 48h: 35%; HCMV antiviral: 87; Sm TGR block: inconclusive; Pf growth 96h: 20%; FBPA Giardia inh: -19%

What do the screens show for `O=C(CSc1nc(-c2cccs2)cc(C(F)(F)F)n1)NCc1ccco1`?
Pf growth 48h: -22%; HCMV antiviral: -75*; Sm TGR block: inconclusive; Pf growth 96h: 99%; FBPA Giardia inh: 8%

Results for Cc1cccc(S(=O)(=O)N(C)C[C@@H]2OCc3cnnn3CCCC(=O)N([C@@H](C)CO)C[C@@H]2C)c1 ?
HCMV antiviral: 7

What do the screens show for `O=c1[nH]c2ccccc2n1C1CCN(C(CCc2ccccc2)c2nnnn2C2CCCCC2)CC1` (stereo not given)?
HCMV antiviral: -91*

Results for Cc1ccc2c(=O)c(C(=O)c3ccc(F)cc3)cn(CC(=O)NCc3ccccc3Cl)c2n1 ?
HCMV antiviral: 3; Sm TGR block: 2%

How did CCOc1ccc(NC(=O)COC(=O)c2ccc(S(=O)(=O)N3CCOCC3)cc2)cc1 do in these assays?
HCMV antiviral: 60

How did Cc1cccc(NC(=O)CSc2nc3ccc(N4C(=O)c5ccccc5C4=O)cc3s2)c1C do in these assays?
Pf growth 48h: 7%; HCMV antiviral: 3; Sm TGR block: 0%; Pf growth 96h: 44%; FBPA Giardia inh: -4%

What do the screens show for `O=C(c1ccc(S(=O)(=O)NCC2CCCO2)cc1)N1CCN(c2cccc(Cl)c2)CC1` (stereo not given)?
Pf growth 48h: -17%[5.75 µM]; HCMV antiviral: -70*; Sm TGR block: -3%; Pf growth 96h: 4%; FBPA Giardia inh: 0%

How did Cc1nnc(NC(=O)c2nn(CC(C)C)c(=O)c3ccccc23)s1 do in these assays?
Pf growth 48h: -16%; HCMV antiviral: -20; Sm TGR block: -2%; Pf growth 96h: inconclusive; FBPA Giardia inh: 3%

How did COc1ccc2nc(C)cc(N3CCN(S(=O)(=O)c4ccccc4F)CC3)c2c1 do in these assays?
Pf growth 48h: inconclusive; HCMV antiviral: -10; Sm TGR block: -10%; Pf growth 96h: 9.3µM*

How did COC(=O)C1=C(C)N(Cc2ccc(C(F)(F)F)cc2)C(=NCc2ccccc2)NC1c1cccc(C(F)(F)F)c1 (stereo not given) do in these assays?
HCMV antiviral: -101*

Results for O=C(c1ccco1)N(Cc1ccco1)c1ccc(O)cc1 ?
Pf growth 48h: inconclusive; HCMV antiviral: inconclusive; Sm TGR block: -12%; Pf growth 96h: 9.3µM*; FBPA Giardia inh: 7%

Results for COc1ccc(/C=C/C(=O)c2ccccc2O)cc1CN1CCOCC1 ?
Sm TGR block: inconclusive; Pf growth 96h: 10µM*; FBPA Giardia inh: 0%

What do the screens show for `CCCNC(=O)N(C)C[C@H]1Oc2ncc(C#CCc3ccccc3)cc2C(=O)N([C@H](C)CO)C[C@H]1C`?
HCMV antiviral: 15

What do the screens show for `COc1cc(C)ccc1OCc1cc(C(=O)N(C)CCCN2CCOCC2)no1`?
Pf growth 48h: 2%; HCMV antiviral: 70; Sm TGR block: -22%; Pf growth 96h: inconclusive; FBPA Giardia inh: -7%

What do the screens show for `C=C(C)C(O)/C=C/CCCCCCC` (stereo not given)?
FBPA Giardia inh: -8%[12.9 µM]

How did Cc1cc(Cl)c(C)c(S(=O)(=O)N2CCN(CC(=O)N3CCOCC3)CC2)c1Cl do in these assays?
Pf growth 48h: -5%; HCMV antiviral: active; Sm TGR block: -8%; Pf growth 96h: -27%

Results for Cc1cn([C@H]2C[C@H](O)[C@@H](CCC(=O)NCCc3ccc4ccccc4c3)O2)c(=O)[nH]c1=O ?
HCMV antiviral: -6

How did CN1CCN(c2nc3c(c(=O)[nH]c(=O)n3C)n2Cc2ccccc2)CC1 do in these assays?
Pf growth 48h: 5%; HCMV antiviral: 4; Sm TGR block: -6%; Pf growth 96h: 0.59µM*; FBPA Giardia inh: 8%

How did CN(C)CCC(=O)N1C/C(=C/c2ccccc2)C(=O)/C(=C\c2ccccc2)C1 do in these assays?
HCMV antiviral: -98*

Results for CC(=O)N1c2ccccc2C(CBr)=CC1(C)C ?
Pf growth 48h: -3%; HCMV antiviral: 24; Sm TGR block: 13µM*; Pf growth 96h: 0%; FBPA Giardia inh: -12%

How did CCc1c(C)c(C#N)c2nc3ccccc3n2c1NCC1CCCO1 (stereo not given) do in these assays?
Pf growth 48h: 1.7µM*; HCMV antiviral: -40; Sm TGR block: 18%; FBPA Giardia inh: 3%
